Where “and” joins values, the source holds several entries; their conditions need not be identical. Equal values may be shown once. Calls of active or inactive are those of the source. Unless noted, the rule behind the calls is not given here.
Key:
[1] = compounds altering circadian rhythm period length – cell-based, LOPAC library, luminescence reporter (AID 2774); conditions: circadian reporter cells, at 7 µM, actives lie on both sides;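 note: values are relative to mean of DMSO wells on each plate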
[2] = tested on: Hepatitis C virus NS3 helicase; test: blockers of NS3h binding to ssDNA – biochemical, fluorescence polarization, LOPAC1280 library, primary screen (AID 687035; in the data active = inhibition above about 37%); conditions: Purified HCV NS3 helicase, Cy5-dT15 ssDNA binding fluorescence polarization; stronger effect = higher value; concentration not given here
[3] = compounds altering Cy5-DNA-NS3h complex signal – biochemical, LOPAC1280, artefact control for HCV NS3 helicase inhibitor project (AID 687037); conditions: Cy5-DNA-NS3h complex fluorescence interference counterscreen
[4] = tested on: Aerobactin synthetase IucA (Klebsiella pneumoniae); test: inhibition of K. pneumoniae IucA enzyme – biochemical, Tocris library, absorbance (AID 1345561); conditions: purified IucA enzyme assay, absorbance (OD) read-out; stronger effect = lower value;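 tested at 8 µM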;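 note: 100% = enzyme without compound and 0% = no enzyme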
[5] = viability loss with induced miR-34 in A549 – imaging, A549 dox-inducible miR-34, nuclei and caspase counts, primary screen (AID 1347080;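 active = compounds whose cell count with miR-34 switched on is under 0.7 times the count with it off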); conditions: A549 miR-34 inducible, Hoechst nuclei count, 48 h
[6] = blockers of cellular phospholipid synthesis – cell-based, LOPAC library, screen 4, primary screen (AID 1347384); conditions: animal cells, phospholipid biosynthesis inhibition screen; at 10 µM
[7] = galactose survival enhancers in mitochondrial complex I cybrids – cell-based, galactose medium, ATP luminescence, primary screen (AID 1645843;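 active = z-score of at least 1.8 in each of two replicates, scored against plate mean and spread of sample wells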;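 note: positive z means more ATP and so rescue of galactose-driven cybrid death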); conditions: complex I mutant cybrid cells, 72 h, stronger effect = higher value
[8] = MELAS cybrid and Rieske KO viability enhancers – cell-based, MELAS cybrids, Rieske KO mouse fibroblasts, CellTiter-Glo, primary screen (AID 1508586;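 active = mean z-score across replicates of 1.96 or higher in either the MELAS or the Rieske mutant cell line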;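 note: z relative to plate mean and SD of compound and empty wells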); conditions: low glucose
[9] = growth inhibition, single agent or in combination, cell-based, chromothripsis tumors, cisplatin or BGB combos (AID 1671449; in the data active = inhibition above about 80%;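 note: cells exposed for 96 hours; 0% = vehicle DMSO and 100% = killing by high DMSO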); conditions: LFS_MB_P medulloblastoma cells
[10] = growth inhibition, single agent and combos, cell-based, chromothripsis tumors, cisplatin or BGB combos (AID 1671450; in the data active = inhibition above about 80%;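 note: cells exposed to compound for four days; 0% = vehicle DMSO and 100% = cell killing by high DMSO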); conditions: HDN33 neuroblastoma cells, stronger effect = higher value
[11] = growth inhibition, single agents and combos, ICB984, cell-based, cisplatin or BGB combos, synergistic combos for chromothripsis tumors (AID 1671451); conditions: ICB984 medulloblastoma cells, drug combinations, stronger effect = higher value;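 note: cells exposed for 96 hours before readout; 0% = vehicle DMSO and 100% = killing by high DMSO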
[12] = growth inhibition, single agents and combos, HTB85, cell-based, BGB or cisplatin IC20 combos, synergistic combos for chromothripsis tumors (AID 1671453; in the data active = inhibition above about 80%;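 note: cells exposed for 96 hours before readout; 0% = vehicle DMSO and 100% = high DMSO killing control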); conditions: HTB85 osteosarcoma cells, drug combinations, stronger effect = higher value
[13] = growth inhibition, MDA-MB-436, cell-based, BGB or cisplatin combos, synergistic combos for chromothripsis tumors (AID 1671458); conditions: MDA-MB-436 breast carcinoma growth inhibition, drug combinations, stronger effect = higher value;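 note: cells exposed for 96 hours; 0% = vehicle DMSO and 100% = killing by high DMSO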
[14] = BT084 cell growth, single and combined drugs, ICGC_MB145, cisplatin and BGB IC40 combos (AID 1671461; in the data active = inhibition above about 80%;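 note: cells exposed to drugs for 96 hours; 0% = vehicle DMSO and 100% = high DMSO full killing control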); conditions: BT084 medulloblastoma cells, drug combinations, stronger effect = higher value
[15] = chitosan synthesis blockers in C. neoformans – flow cytometry, Cibacron Brilliant Red staining (AID 1347148); conditions: Cryptococcus neoformans chitosan, stronger effect = lower value; at 10 µM unless noted;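 note: compound exposure lasted three days at 37 degrees C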
[16] = compounds altering viability of human ES cells (AID 493140); conditions: human embryonic stem cell survival screen; stronger effect = higher value;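 note: cells exposed to compounds for four days before counting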
[17] = stronger effect = lower value, cell number ratio, induced over uninduced
[18] = measured here: relative caspase fold change +Dox/-Dox
[19] = measured here: total cells with miR-34 induction, stronger effect = lower value
[20] = measured here: total cells without miR-34 induction
[21] = MELAS cybrid survival, CellTiter-Glo 48 h, stronger effect = higher value
[22] = Rieske KO mouse fibroblast survival, CellTiter-Glo 72 h

Cc1cccc(/C=C/c2ccccc2)n1
period change [1]: 0.01 h (inactive)
inhibition [2]: 0% (inactive)
fluorescence ratio (interference) [3]: 1 (inactive)
remaining activity [4]: 108% (inactive)
fold change [5, 17]: 0.995 (inactive) and 0.915 (inactive)
fold change [5, 18]: 1.79 and 0.591
cell count [5, 19]: 9190 and 8490
cell count [5, 20]: 9240 and 9280
outcome [6]: inactive
z-score [7]: 1.12 (inactive) and 0.09 (inactive)

O=C(Nc1ccncc1)c1cc([N+](=O)[O-])ccc1Cl
inhibition [2]: 0% (inactive)
fluorescence ratio (interference) [3]: 1 (inactive)
remaining activity [4]: 127% (inactive)
outcome [6]: inactive
z-score [8, 21]: 0.0073 (inactive)
z-score [8, 22]: -0.438
z-score [7]: -1.12 (inactive) and -0.63 (inactive)
inhibition ([9]; at 0.5 µM, stronger effect = higher value): -6.15% (inactive)
inhibition ([9]; measured here: combination with BGB IC20, at 0.005 µM): -50.3%
inhibition ([9]; measured here: combination with BGB IC40, at 0.005 µM): -79.8%
inhibition ([9]; measured here: combination with BGB IC40, at 0.05 µM): -56.1%
inhibition ([9]; measured here: combination with cisplatin, at 0.5 µM, stronger effect = higher value): -30.4%
inhibition ([9]; measured here: combination with cisplatin, at 5 µM, stronger effect = higher value): -22.9%
inhibition ([10]; BGB combo, at 5 µM): -13.6%
inhibition ([10]; at 0.5 µM): 1.6% (inactive)
inhibition ([10]; cisplatin combo, at 5 µM): 3.19%
inhibition ([10]; measured here: with BGB IC20 combination, at 0.5 µM): -13.6%
inhibition ([10]; measured here: with cisplatin IC20 combination, at 0.5 µM): 24.4%
inhibition ([10]; single agent, at 5 µM): -14.1%
inhibition ([11]; BGB IC20 combo, at 0.005 µM): -18%
inhibition ([11]; BGB IC40 combo, at 0.005 µM): -35.6%
inhibition ([11]; BGB IC40 combo, at 0.05 µM): 0.746%
inhibition ([11]; at 0.5 µM): -34.7% (inactive)
inhibition ([11]; cisplatin combo, at 0.05 µM): -4.27%
inhibition ([11]; cisplatin combo, at 0.5 µM): -45.9%
inhibition ([11]; cisplatin combo, at 5 µM): -23.5%
inhibition ([11]; measured here: 5 uM single agent, at 5 µM): -11.4%
inhibition ([12]; at 0.5 µM): -15.1% (inactive)
inhibition ([12]; measured here: with BGB IC20, at 0.5 µM): -10.2%
inhibition ([12]; measured here: with BGB IC20, at 5 µM): 1.89%
inhibition ([12]; measured here: with cisplatin IC20, at 0.5 µM): -20.9%
inhibition ([12]; measured here: with cisplatin IC20, at 5 µM): -16.5%
inhibition ([12]; single agent, at 5 µM): -8.5%
inhibition ([13]; at 0.5 µM): -25.3% (inactive)
inhibition ([13]; measured here: BGB combination, at 0.5 µM): -15.4%
inhibition ([13]; measured here: BGB combination, at 5 µM): -30%
inhibition ([13]; measured here: cisplatin combination, at 0.5 µM): -47.1%
inhibition ([13]; measured here: cisplatin combination, at 5 µM): -23.8%
inhibition ([14]; at 0.5 µM): -26.5% (inactive)
inhibition ([14]; cisplatin combination, at 0.5 µM): -23.3%
inhibition ([14]; cisplatin combination, at 5 µM): -134%
inhibition ([14]; measured here: BGB IC40 combination 0.05 uM, at 0.05 µM): -33.5%
inhibition ([14]; single agent, at 5 µM): 23.7%

Oc1cc2c(cc1O)CN(C(=S)NCCc1ccc(Cl)cc1)CCC2
period change [1]: 0.035 h (inactive)
inhibition [2]: 0% (inactive)
fluorescence ratio (interference) [3]: 1 (inactive)
remaining activity [4]: 72.4% (inactive)
fold fluorescence [15]: 5.63 [at 132.7 µM] (inactive)
outcome [6]: inactive
z-score [7]: -0.99 (inactive) and -1.23 (inactive)

CC(C)[C@@H]1CC[C@@H](C)C[C@@H]1P(=O)(c1ccccc1)c1ccccc1
inhibition [2]: 2% (inactive)
fluorescence ratio (interference) [3]: 1 (inactive)
remaining activity [4]: 100% (inactive)
fold change [5, 17]: 0.961 (inactive) and 0.925 (inactive)
fold change [5, 18]: 0.895 and 1.06
cell count [5, 19]: 8530 and 7980
cell count [5, 20]: 8880 and 8620
outcome [6]: inactive
z-score [7]: 0.1 (inactive) and -0.24 (inactive)

Oc1cc2c(c(Cl)c1O)CCNCC2c1ccccc1 (stereo not given)
period change [1]: 0.11 h (inactive)
fluorescence ratio (interference) [3]: 0.6 (active)
remaining activity [4]: 120% (inactive)
fold change [5, 17]: 1.3 (inactive) and 0.885 (inactive)
fold change [5, 18]: 0.646 and 0.88
cell count [5, 19]: 5030 and 5850
cell count [5, 20]: 3880 and 6610
outcome [6]: inactive
z-score [7]: 0.1 (inactive) and -0.405 (inactive)

COc1ccc2c(c1)c(CC(=O)N1CCOCC1)c(C)n2C(=O)c1ccc(Cl)cc1
period change [1]: -0.115 h (inactive)
survival [16]: 105 (inactive)
remaining activity [4]: 123% (inactive)
fold fluorescence [15]: 2.56 (active)
z-score [8, 21]: -0.237 (inactive)
z-score [8, 22]: -0.286
z-score [7]: -0.295 (inactive)

Source: PubChem BioAssay
